Measured values reported in PubChem BioAssay (Tox21).
Inconclusive results are not listed. Entries that show only a call come without a potency. Active and inactive are the calls of the source. Unless noted, calls come from the whole dose curve; as a rule, active = well fitted curve in the direction sought with a large enough effect in the repeat runs; inconclusive = weak or mixed curves; inactive = no such curve, though single readings can be large; an effect the other way counts as inactive or inconclusive.

Columns and labels:
[1] = qHTS assay to identify small molecule antagonists of the glucocorticoid receptor (GR) signaling pathway - cell viability counter screen (AID 720693); details: GR-bla HeLa viability, CellTiter-Glo luminescence, 18 h, with 5 nM dexamethasone present; series mostly up to 58.5 µM; note: nearly all actives have a fitted effect of over 55% in size; note: potency is the fitted concentration of half-maximal effect
[2] = qHTS assay for identifying genotoxic compounds that show differential cytotoxicity against isogenic chicken DT40 cell lines with known DNA damage response pathways - wild type cell line (AID 743012); details: DT40 wild type chicken cells viability, CellTiter-Glo, 40 h; series mostly up to 68.4 µM; note: nearly all actives have a fitted effect of over 60% in size; note: potency is the fitted concentration of half-maximal effect
In short: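 Quantitative HTS on parental DT40 cells: 40 h compound treatment at 37 C/5% CO2, with viability then determined by CellTiter-Glo luminescence. Values serve as the DNA repair-proficient reference for differential cytotoxicity.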

[3] = qHTS assay for identifying genotoxic compounds that show differential cytotoxicity against isogenic chicken DT40 cell lines with known DNA damage response pathways - Rev3 mutant cell line (AID 743014); details: chicken DT40 Rev3-/- viability, CellTiter-Glo, 40 h; series mostly up to 68.4 µM; note: nearly all actives have a fitted effect of over 55% in size; note: potency is the fitted concentration of half-maximal effect
[4] = qHTS assay for identifying genotoxic compounds that show differential cytotoxicity against isogenic chicken DT40 cell lines with known DNA damage response pathways - Rad54/Ku70 mutant cell line (AID 743015); details: DT40 Rad54/Ku70 mutant viability, CellTiter-Glo, 40 h; series mostly up to 66.8 µM; note: nearly all actives have a fitted effect of over 60% in size; note: potency is the fitted concentration of half-maximal effect
[5] = qHTS assay to identify small molecule antagonists of the androgen receptor (AR) signaling pathway - cell viability counter screen (AID 743033; note: nearly all actives have a fitted effect of over 45% in size; note: potency is the fitted concentration of half-maximal effect); details: AR-bla HEK293 viability, CellTiter-Glo luminescence, 16 h; series mostly up to 58.5 µM
[6] = molecular target: Androgen receptor (Homo sapiens) (UniProt P10275); assay: qHTS assay to identify small molecule antagonists of the androgen receptor (AR) signaling pathway (AID 743035; active = well fitted inhibition curve with a large enough effect in the signal ratio in the repeat runs, not every such curve was filed as active; the % refers to the signal ratio; note: potency is the fitted concentration of half-maximal effect); details: HEK293 AR-UAS-bla, R1881-stimulated, beta-lactamase FRET, 16 h; series mostly up to 58.5 µM
In short: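 Cell line: GeneBLAzer AR-UAS-bla GripTite (HEK293). Stimulus: R1881 added after compound. Exposure: 16 h, 37C, 5% CO2. Readout: LiveBLAzer B/G FRET fluorescence after 2 h at room temperature.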

[7] = molecular target: Androgen receptor (Homo sapiens) (UniProt P10275); assay: qHTS assay to identify small molecule agonists of the androgen receptor (AR) signaling pathway (AID 743036; active = well fitted activation curve with a large enough effect in the signal ratio in the repeat runs, with a control signal flat, not every such curve was filed as active; the % refers to the signal ratio); details: HEK293 AR-UAS-bla GripTite, beta-lactamase FRET ratio, 16 h; series mostly up to 62.4 µM
In short: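 Activation was read as beta-lactamase FRET signal from LiveBLAzer B/G substrate, added for 2 h at room temperature. Before that, GeneBLAzer AR-UAS-bla GripTite (HEK293) cells had 16 h compound exposure at 37C.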

[8] = molecular target: Androgen receptor (Homo sapiens) (UniProt P10275); assay: qHTS assay to identify small molecule agonists of the androgen receptor (AR) signaling pathway using the MDA cell line (AID 743040; note: nearly all actives have a fitted effect of over 20% in size); details: MDA-kb2 AR-luc cells, MMTV luciferase, 16 h; series mostly up to 70.3 µM
In short: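 Luminescence from ONE-Glo, read after 30 min at room temperature, reflects MMTV-driven luciferase in MDA-kb2 cells (AR- and GR-responsive). Treatment lasted 16 h at 37C, 0% CO2.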

[9] = qHTS assay to identify small molecule antagonists of the androgen receptor (AR) signaling pathway using the MDA cell line - cell viability counter screen (AID 743041; note: nearly all actives have a fitted effect of over 45% in size); details: MDA-kb2 viability, CellTiter-Fluor, 16 h, cells co-treated with R1881 androgen agonist; series mostly up to 70.3 µM
In short: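 Viability counter screen run alongside the AR antagonist reporter: cells seeded 5 h before compound, R1881 added, 16 h incubation at 37C without CO2, fluorescent CellTiter-Fluor signal quantified.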

[10] = molecular target: Androgen receptor (Homo sapiens) (UniProt P10275); assay: qHTS assay to identify small molecule antagonists of the androgen receptor (AR) signaling pathway using the MDA cell line (AID 743042; note: nearly all actives have a fitted effect of over 55% in size; note: potency is the fitted concentration of half-maximal effect); details: MDA-kb2 AR-luc, MMTV luciferase, R1881 antagonist, 16 h; series mostly up to 70.3 µM
In short: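 MDA-kb2 cells (human breast carcinoma, stably carrying an MMTV-luciferase reporter responsive to AR and GR) were plated at 3,000 cells/well and preincubated 5 hr at 37C, then given compound plus R1881 agonist for 16 h. ONE-Glo luminescence was read.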

[11] = qHTS assay to identify small molecule antagonists of the thyroid receptor (TR) signaling pathway - cell viability counter screen (AID 743064); details: GH3.TRE-Luc viability, CellTiter-Fluor, 24 h; series mostly up to 70.3 µM; note: nearly all actives have a fitted effect of over 50% in size
In short: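 In-well cytotoxicity read by CellTiter-Fluor (30 min, 37 C) following 23.5 h exposure of GH3 cells bearing a TRE-luciferase sensor. Compounds were added alongside 1 nM (final) T3 to drive TR transactivation.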

[12] = qHTS assay to identify small molecule antagonists of the thyroid receptor (TR) signaling pathway (AID 743065); details: GH3.TRE-Luc, T3-stimulated luciferase inhibition, 23.5 h; series mostly up to 70.3 µM; note: nearly all actives have a fitted effect of over 55% in size; note: potency is the fitted concentration of half-maximal effect
In short: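 GH3.TRE-Luc rat pituitary cells carrying two TR response elements driving luciferase were plated for 4 h, given compound plus 1 nM T3 (final), and incubated 23.5 h at 37 C. ONE-Glo luminescence measured reporter inhibition; CellTiter-Fluor fluorescence tracked cytotoxicity.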

[13] = test system: thyroid hormone receptor (rat, GH3 cells); assay: qHTS assay to identify small molecule agonists of the thyroid receptor (TR) signaling pathway (AID 743066; calls by dose curve); details: GH3.TRE-Luc cells, TR agonist luciferase, 24 h; series mostly up to 83.9 µM
[14] = molecular target: Estrogen receptor (Homo sapiens) (UniProt P03372); assay: qHTS assay to identify small molecule antagonists of the estrogen receptor alpha (ER-alpha) signaling pathway (AID 743069; active = well fitted curve in the direction sought with a large enough effect in the signal ratio in the repeat runs, not every such curve was filed as active; the % refers to the signal ratio); details: HEK293 ER-alpha-UAS-bla, beta-lactamase ratio, antagonist mode; series mostly up to 69.4 µM
In short: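 Estradiol-stimulated ER-alpha-UAS-bla HEK293 cells, 18 hr compound exposure at 37C. LiveBLAzer B/G substrate, 2 hr RT, fluorescence read.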

[15] = qHTS assay to identify small molecule antagonists of the estrogen receptor alpha (ER-alpha) signaling pathway - cell viability counter screen (AID 743074; calls by dose curve;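 note: HEK293 cells carrying ER-alpha-UAS-bla reporter stimulated with 17beta-estradiol; nearly all actives have a fitted effect of over 45% in size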; note: potency is the fitted concentration of half-maximal effect); details: ERalpha-bla HEK293 viability, CellTiter-Glo luminescence, 18 h; series mostly up to 69.4 µM
[16] = molecular target: Estrogen receptor (Homo sapiens) (UniProt P03372); assay: qHTS assay to identify small molecule agonists of the estrogen receptor alpha (ER-alpha) signaling pathway (AID 743075; calls by dose curve;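 note: HEK293 GripTite cells with ER-alpha and UAS-driven beta-lactamase reporter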); details: HEK293 ER-alpha-UAS-bla, beta-lactamase FRET ratio, 18 h; series mostly up to 70.1 µM
[17] = molecular target: Estrogen receptor (Homo sapiens) (UniProt P03372); assay: qHTS assay to identify small molecule agonists of the estrogen receptor alpha (ER-alpha) signaling pathway using the BG1 cell line (AID 743079); details: BG1Luc4E2 cells, ERE-luciferase agonist, 22 h; series mostly up to 70.3 µM; note: nearly all actives have a fitted effect of over 20% in size; note: potency is the fitted concentration of half-maximal effect
[18] = qHTS assay to identify small molecule antagonists of the estrogen receptor alpha (ER-alpha) signaling pathway using the BG1 cell line (AID 743080; calls by dose curve;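 note: BG1 cells stimulated with 17beta-estradiol alongside compound; nearly all actives have a fitted effect of over 25% in size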); details: BG1Luc4E2 ERE-luciferase antagonist mode, luminescence; series mostly up to 70.3 µM
In short: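 After 5 days in phenol-red-free 10% charcoal-stripped FBS medium, BG1-Luc-4E2 cells were seeded, left 24 h at 37 C, co-treated with compounds and 17beta-estradiol for 21.5 h, then assayed for viability and luciferase.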

[19] = qHTS assay to identify small molecule antagonists of the estrogen receptor alpha (ER-alpha) signaling pathway using the BG1 cell line - cell viability counter screen (AID 743081); details: BG1Luc4E2 viability, CellTiter-Fluor, 22 h; series mostly up to 70.3 µM;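 note: compound given together with 17beta-estradiol as the ER stimulus; nearly all actives have a fitted effect of over 45% in size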
Aromatase (Homo sapiens) = Aromatase (Homo sapiens) (UniProt P11511); assay: qHTS assay to identify aromatase inhibitors (AID 743083); details: MCF-7 aro ERE, testosterone-driven ERE luciferase, 24 h; series mostly up to 70.3 µM; note: nearly all actives have a fitted effect of over 55% in size; note: potency is the fitted concentration of half-maximal effect
Chain of Aromatase (Homo sapiens) (P11511 whole entry, looked up): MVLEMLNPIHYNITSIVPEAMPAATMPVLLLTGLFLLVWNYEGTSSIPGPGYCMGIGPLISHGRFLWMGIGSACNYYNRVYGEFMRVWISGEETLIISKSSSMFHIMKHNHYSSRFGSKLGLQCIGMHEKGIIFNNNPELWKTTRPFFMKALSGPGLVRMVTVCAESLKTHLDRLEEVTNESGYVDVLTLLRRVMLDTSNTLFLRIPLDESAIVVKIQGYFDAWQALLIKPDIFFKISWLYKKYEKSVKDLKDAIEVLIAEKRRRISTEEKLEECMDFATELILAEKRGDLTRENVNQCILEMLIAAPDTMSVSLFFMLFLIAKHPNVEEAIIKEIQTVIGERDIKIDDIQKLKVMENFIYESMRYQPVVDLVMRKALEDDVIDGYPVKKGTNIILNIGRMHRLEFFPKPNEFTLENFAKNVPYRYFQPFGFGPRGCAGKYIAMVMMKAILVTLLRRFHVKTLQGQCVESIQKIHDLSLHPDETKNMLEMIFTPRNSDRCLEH

Chain of Androgen receptor (Homo sapiens) (P10275 whole entry, looked up): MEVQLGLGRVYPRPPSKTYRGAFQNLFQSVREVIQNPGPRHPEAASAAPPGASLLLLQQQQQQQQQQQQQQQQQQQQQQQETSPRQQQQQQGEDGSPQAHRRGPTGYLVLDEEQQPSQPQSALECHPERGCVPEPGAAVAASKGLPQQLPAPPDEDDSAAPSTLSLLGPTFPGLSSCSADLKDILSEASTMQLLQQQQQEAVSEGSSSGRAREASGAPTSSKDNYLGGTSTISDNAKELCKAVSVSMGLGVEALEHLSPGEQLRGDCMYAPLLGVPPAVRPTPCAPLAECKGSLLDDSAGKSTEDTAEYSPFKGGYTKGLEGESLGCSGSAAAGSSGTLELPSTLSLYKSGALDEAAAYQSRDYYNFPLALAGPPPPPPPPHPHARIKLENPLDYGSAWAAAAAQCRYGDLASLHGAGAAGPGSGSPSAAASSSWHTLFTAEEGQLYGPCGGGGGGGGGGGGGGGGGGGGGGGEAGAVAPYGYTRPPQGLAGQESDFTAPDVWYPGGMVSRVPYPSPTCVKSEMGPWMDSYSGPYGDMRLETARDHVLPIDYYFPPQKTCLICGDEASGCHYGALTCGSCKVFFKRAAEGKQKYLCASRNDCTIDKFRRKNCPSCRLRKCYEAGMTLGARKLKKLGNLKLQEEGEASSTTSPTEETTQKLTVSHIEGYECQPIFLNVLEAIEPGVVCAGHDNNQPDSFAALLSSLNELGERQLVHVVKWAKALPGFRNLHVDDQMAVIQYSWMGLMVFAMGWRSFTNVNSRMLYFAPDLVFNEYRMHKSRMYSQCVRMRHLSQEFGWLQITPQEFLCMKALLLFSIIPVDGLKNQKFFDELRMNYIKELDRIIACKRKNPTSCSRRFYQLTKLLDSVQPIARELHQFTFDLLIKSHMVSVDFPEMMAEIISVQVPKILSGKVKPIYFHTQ
Chain of Estrogen receptor (Homo sapiens) (P03372 whole entry, looked up): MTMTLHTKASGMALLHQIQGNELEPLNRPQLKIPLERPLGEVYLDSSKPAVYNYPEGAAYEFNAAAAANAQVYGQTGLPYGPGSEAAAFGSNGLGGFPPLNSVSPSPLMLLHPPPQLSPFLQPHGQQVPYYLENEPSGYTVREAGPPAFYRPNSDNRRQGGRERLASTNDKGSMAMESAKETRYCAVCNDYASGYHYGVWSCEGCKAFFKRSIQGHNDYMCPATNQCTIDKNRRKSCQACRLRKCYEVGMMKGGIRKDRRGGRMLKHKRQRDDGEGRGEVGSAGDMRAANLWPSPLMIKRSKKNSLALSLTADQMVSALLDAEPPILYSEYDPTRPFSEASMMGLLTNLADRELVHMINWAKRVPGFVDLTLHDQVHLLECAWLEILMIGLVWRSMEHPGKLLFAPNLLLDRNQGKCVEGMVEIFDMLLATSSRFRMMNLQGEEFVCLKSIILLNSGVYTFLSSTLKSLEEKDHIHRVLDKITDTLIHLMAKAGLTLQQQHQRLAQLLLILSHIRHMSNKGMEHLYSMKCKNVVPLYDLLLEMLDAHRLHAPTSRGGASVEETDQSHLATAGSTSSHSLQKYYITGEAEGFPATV

Row | SMILES | Potency [1] | Potency [2] | Potency [3] | Potency [4] | Potency [5] | Potency [6] | Potency [7] | Potency [8] | Potency [9] | Potency [10] | Potency [11] | Potency [12] | Potency [13] | Potency [14] | Potency [15] | Potency [16] | Potency [17] | Potency [18] | Potency [19] | Potency (Aromatase (Homo sapiens))
1 | COc1ccc(/C=C/C(=O)O)cc1 | inactive | inactive | inactive | inactive | inactive | inactive | inactive | inactive | inactive | inactive | inactive | inactive | inactive | inactive | inactive | inactive | inactive | inactive | inactive | inactive
2 | NCCCC[C@H](NC(=O)[C@@H]1CCCN1C(=O)[C@@H]1CSSC[C@H](N)C(=O)N[C@@H](Cc2ccc(O)cc2)C(=O)N[C@@H](Cc2ccccc2)C(=O)N[C@@H](CCC(N)=O)C(=O)N[C@@H](CC(N)=O)C(=O)N1)C(=O)NCC(N)=O | inactive | inactive | inactive | inactive | inactive | inactive | inactive | inactive | inactive | inactive | inactive | – | inactive | inactive | inactive | inactive | inactive | inactive | inactive | inactive
3 | Cc1cc(=O)c(C(=O)N[C@@H](C(=O)N[C@@H]2C(=O)N3C(C(=O)O)=C(CSc4nnnn4C)CS[C@H]23)c2ccc(O)cc2)c[nH]1 | inactive | inactive | inactive | inactive | inactive | inactive | inactive | inactive | inactive | inactive | inactive | inactive | inactive | inactive | inactive | inactive | 23.7 µM (active) | inactive | inactive | inactive
4 | CC1=C(/C=C/C(C)=C/C=C/C(C)=C/C=C/C=C(C)/C=C/C=C(C)/C=C/C2=C(C)CCCC2(C)C)C(C)(C)CCC1 | inactive | inactive | inactive | inactive | inactive | inactive | inactive | inactive | inactive | inactive | inactive | inactive | inactive | inactive | inactive | inactive | inactive | inactive | inactive | inactive
5 | Cc1cc(F)ccc1-c1cc(N2CC[C@@H](O)[C@H]2CO)ncc1N(C)C(=O)C(C)(C)c1cc(C(F)(F)F)cc(C(F)(F)F)c1 | 17.1 µM (active) | 12 µM (active) | 8.5 µM (active) | 10.7 µM (active) | 30.4 µM (active) | 15.3 µM (active) | – | inactive | – | 33.8 µM (active) | – | 9.54 µM (active) | – | – | 43 µM (active) | – | – | – | – | 24 µM (active)
6 | CCC[C@@H]1C[C@@H](C(=O)N[C@@H]([C@H]2O[C@H](SC)[C@H](OP(=O)(O)O)[C@@H](O)[C@H]2O)[C@H](C)Cl)N(C)C1 | inactive | inactive | inactive | inactive | inactive | inactive | inactive | inactive | inactive | inactive | inactive | – | inactive | inactive | inactive | inactive | inactive | inactive | inactive | inactive
